Unmarked numbers belong to inactive results. Results filed as inconclusive are left out. A call without a number means that no potency is given here. Activity calls are given as the source filed them. Unless noted, the call rests on the fitted dose curve; in most records, active means well fitted curve in the direction sought with a large enough effect in the repeat runs; inconclusive means weak or mixed curves; inactive means no such curve, though single readings can be large; an effect the other way counts as inactive or inconclusive.
Legend:
[1] = qHTS RealTime-Glo MT Cell Viability Assay in HepG2 cells - 16 hour (AID 1224885); further: nearly all actives have a fitted effect of over 50% in size
Procedure, shortened: (§1)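 Cells + NanoLuc/prosubstrate dispensed (600 cells/well) → 5 h at 37 C/5% CO2 → compounds in DMSO transferred → 40 h incubation at 37 C, luminescence read at 0, 8, 16, 24, 32, 40 h.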

[2] = qHTS RealTime-Glo MT Cell Viability Assay in HEK293 cells - 24 hour (AID 1224886); further: top concentration of the series differs between compounds; nearly all actives have a fitted effect of over 50% in size
Procedure, shortened: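 Tox21 10K qHTS, HEK293, 600 cells/well, RealTime-Glo reagent co-dispensed with cells; 5 h preincubation, compound by pintool, 37 C, luminescence at 0–40 h.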

[3] = qHTS RealTime-Glo MT Cell Viability Assay in HEK293 cells - 8 hour (AID 1224887); further: top concentration of the series differs between compounds; nearly all actives have a fitted effect of over 50% in size
Procedure, shortened: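 600 cells/well were plated with the nonlytic NanoLuc/prosubstrate reagent, pre-incubated 5 h, then given 23 nL of compound in DMSO. Incubation at 37 C for 40 h, with luminescence from viable-cell-reduced substrate read repeatedly from 0 h.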

[4] = A CellTox Green Cytotoxicity Assay to monitor cytotoxicity in HEK293 cells - 16 hour (AID 1224888); further: nearly all actives have a fitted effect of over 35% in size
Procedure, shortened: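 HEK293 cells, 600/well, were preincubated 5 hours and then exposed to compounds at 37 C for up to 40 hours. A cell-impermeant cyanine dye staining dead-cell DNA was read by fluorescence at 0, 8, 16, 24, 32 and 40 h time points.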

[5] = qHTS RealTime-Glo MT Cell Viability Assay in HepG2 cells - 0 hour (AID 1224889); further: nearly all actives have a fitted effect of over 50% in size
Procedure, shortened: as §1

[6] = A CellTox Green Cytotoxicity Assay to monitor cytotoxicity in HepG2 cells - 8 hour (AID 1224890); further: nearly all actives have a fitted effect of over 45% in size
Procedure, shortened: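 HepG2 cells, 600/well, preincubated 5 h with CellTox Green dye, then exposed to Tox21 compounds in DMSO at 37 C for up to 40 h. Dead-cell DNA fluorescence read at the indicated time point.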

[7] = qHTS assay to identify small molecule antagonists of the estrogen receptor alpha (ER-alpha) signaling pathway using the BG1 cell line in the presence of 0.1 nM 17-beta-estradiol - cell viability counter screen (AID 1259241); further: nearly all actives have a fitted effect of over 40% in size
Procedure, shortened: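 Viability in VM7Luc4E2 cells after 22 hr compound exposure under 0.1 nM 17beta-estradiol stimulation, by CellTiter-Fluor.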

[8] = qHTS assay to identify small molecule antagonists of the androgen receptor (AR) signaling pathway using the MDA cell line in the presence of 0.5 nM R1881 - cell viability counter screen (AID 1259242); further: nearly all actives have a fitted effect of over 45% in size
Procedure, shortened: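 MDA-kb2 cells (MMTV-luciferase, AR/GR responsive) were treated with compounds plus 0.5 nM R1881 (final) for 16 hr at 37C, 0% CO2. Viability was then read in the same wells as live-cell protease fluorescence (CellTiter-Fluor, 30 min).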

[9] = molecular target: Androgen receptor (Homo sapiens) (UniProt P10275); assay: qHTS assay to identify small molecule antagonists of the androgen receptor (AR) signaling pathway using the MDA cell line in the presence of 0.5 nM R1881 (AID 1259243); further: nearly all actives have a fitted effect of over 50% in size; further: potency means the concentration at half of the fitted maximal effect
Procedure, shortened: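 MDA-kb2 cells (MMTV-luciferase, responsive to AR and GR) at 3,000/well, rested 5 h at 37C, 0% CO2, then given compounds plus 0.5 nM R1881 (final) for 16 hr. Luciferase read with ONE-Glo after 30 min at room temperature.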

[10] = molecular target: Estrogen receptor (Homo sapiens) (UniProt P03372); assay: qHTS assay to identify small molecule antagonists of the estrogen receptor alpha (ER-alpha) signaling pathway using the BG1 cell line in the presence of 0.1 nM 17-beta-estradiol (AID 1259244); further: nearly all actives have a fitted effect of over 50% in size
Procedure, shortened: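 VM7Luc4E2 cells (endogenous full-length ER-alpha, 4×ERE-luciferase), kept 5 days in phenol red-free, charcoal-stripped FBS medium; 4,000 cells/well. Compounds added with 0.1 nM (final) 17beta-estradiol, 22 hr at 37C; luminescence read with ONE-Glo after 30 min.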

[11] = qHTS assay to identify small molecule HDAC inhibitors - cell viability counter screen (AID 1259365)
Procedure, shortened: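 Cytotoxicity was gauged in wild-type HCT-116 cells after a brief 2hr treatment with DMSO-dissolved compounds at 37C and 5% CO2, using CellTiter-Glo luminescence developed for 30min at room temperature.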

[12] = qHTS assay to identify small molecule agonists of the sonic hedgehog signaling (Shh) pathway - cell viability counter screen (AID 1259366); further: nearly all actives have a fitted effect of over 50% in size
Procedure, shortened: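 Stable Gli1-Luc NIH/3T3 clone, 2,000 cells/well. Compound exposure 24hr at 37C. Read-out: CellTiter-Fluor fluorescence.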

[13] = qHTS assay to identify small molecule antagonists of the sonic hedgehog signaling (Shh) pathway - cell viability counter screen (AID 1259367); further: nearly all actives have a fitted effect of over 55% in size
Procedure, shortened: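 NIH/3T3-derived Gli1-Luc reporter cells (2,000 per well) rested 4 hr at 37 C, then received DMSO compounds plus conditioned medium. After 23 hr of treatment, CellTiter-Fluor was added for 1 hr at 37C and fluorescence read.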

[14] = qHTS assay to identify small molecule agonists of the sonic hedgehog signaling (Shh) pathway (AID 1259368; calls by dose curve; further: nearly all actives have a fitted effect of over 15% in size; further: potency means the concentration at half of the fitted maximal effect)
Procedure, shortened: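 NIH/3T3-derived 3T3Gli1-Luc cells with stably integrated Gli1-driven firefly luciferase, 2,000 cells/well, compounds added after 4 hr. Incubated 24 hr at 37C, 5% CO2; luminescence read after 30 min with luciferase reagent at room temperature.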

[15] = qHTS assay to identify small molecule antagonists of the sonic hedgehog signaling (Shh) pathway (AID 1259369; calls by dose curve; further: nearly all actives have a fitted effect of over 45% in size)
Procedure, shortened: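 NIH/3T3-derived Gli1-Luc reporter cells plated 4 h, dosed with compound, then stimulated with conditioned medium for 24 h at 37 C. Firefly luciferase luminescence read after 30 min with detection reagent at room temperature.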

[16] = molecular target: Estrogen receptor beta (Homo sapiens) (UniProt Q92731); assay: qHTS assay to identify small molecule antagonists of the estrogen receptor beta (ER-beta) signaling pathway (AID 1259378; active means well fitted inhibition curve with a large enough effect in the signal ratio in the repeat runs, not every such curve was filed as active; the % refers to the signal ratio)
Procedure, shortened: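 ER-beta-UAS-bla HEK293T (GripTite) cells in 2% charcoal-stripped FBS medium were preincubated 6 hr at 37C, dosed with compound, then stimulated with 1 nM E2 (final) for 16 hr; beta-lactamase reporter read by B/G FRET fluorescence after 2 hr substrate loading.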

[17] = qHTS assay to identify small molecule agonists of the androgen receptor (AR) signaling pathway in the presence of an antagonist - cell viability counter screen (AID 1259379);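 further: MDA-kb2 human breast cancer cells carrying an MMTV luciferase reporter; series mostly up to about 92 µM; nearly all actives have a fitted effect of over 25% in size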
Procedure, shortened: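 MDA-kb2 cells (MMTV-luciferase, AR/GR), 3,000/well, 5 h attachment, then 3.0 µM nilutamide (final) and compounds at 15 concentrations. Viability by CellTiter-Fluor fluorescence after 16 h at 37 °C, 0% CO2, in the reporter wells.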

[18] = qHTS assay to identify small molecule HDAC inhibitors (AID 1259364); further: nearly all actives have a fitted effect of over 45% in size; further: potency means the concentration at half of the fitted maximal effect
Procedure, shortened: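 Wild-type HCT-116 cells, plated overnight at 37 C, exposed to compounds 2 hr at 37 C; luminogenic HDAC-Glo substrate then added 30 min at room temperature. Luminescence reports relative endogenous class I/II HDAC activity.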

[19] = molecular target: Estrogen receptor beta (Homo sapiens) (UniProt Q92731); assay: qHTS assay to identify small molecule agonists of the estrogen receptor beta (ER-beta) signaling pathway (AID 1259377; active means well fitted activation curve with a large enough effect in the signal ratio in the repeat runs, not every such curve was filed as active; the % refers to the signal ratio)
Procedure, shortened: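 Measured by fluorescence intensity from a B/G FRET beta-lactamase substrate (2 h, room temperature) in ER-beta-UAS-bla HEK293T cells treated with DMSO-dissolved compounds for 16 hr at 37C and 5% CO2.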

Estrogen receptor beta (Homo sapiens), sequence (Q92731 whole entry, looked up): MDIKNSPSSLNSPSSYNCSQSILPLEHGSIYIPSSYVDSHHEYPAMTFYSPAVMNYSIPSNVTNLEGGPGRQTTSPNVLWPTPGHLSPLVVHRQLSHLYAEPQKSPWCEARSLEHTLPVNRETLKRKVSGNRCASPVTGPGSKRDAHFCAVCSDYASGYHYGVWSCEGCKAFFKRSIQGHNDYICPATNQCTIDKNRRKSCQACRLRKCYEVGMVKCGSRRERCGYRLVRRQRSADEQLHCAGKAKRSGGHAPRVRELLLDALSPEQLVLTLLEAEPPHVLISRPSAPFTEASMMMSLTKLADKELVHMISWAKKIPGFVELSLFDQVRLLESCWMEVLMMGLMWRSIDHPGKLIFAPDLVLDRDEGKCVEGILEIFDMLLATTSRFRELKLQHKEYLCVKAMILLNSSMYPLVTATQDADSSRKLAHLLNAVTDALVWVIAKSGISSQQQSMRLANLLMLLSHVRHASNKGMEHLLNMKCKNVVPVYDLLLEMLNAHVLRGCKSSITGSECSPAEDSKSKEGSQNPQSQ
Androgen receptor (Homo sapiens), sequence (P10275 whole entry, looked up): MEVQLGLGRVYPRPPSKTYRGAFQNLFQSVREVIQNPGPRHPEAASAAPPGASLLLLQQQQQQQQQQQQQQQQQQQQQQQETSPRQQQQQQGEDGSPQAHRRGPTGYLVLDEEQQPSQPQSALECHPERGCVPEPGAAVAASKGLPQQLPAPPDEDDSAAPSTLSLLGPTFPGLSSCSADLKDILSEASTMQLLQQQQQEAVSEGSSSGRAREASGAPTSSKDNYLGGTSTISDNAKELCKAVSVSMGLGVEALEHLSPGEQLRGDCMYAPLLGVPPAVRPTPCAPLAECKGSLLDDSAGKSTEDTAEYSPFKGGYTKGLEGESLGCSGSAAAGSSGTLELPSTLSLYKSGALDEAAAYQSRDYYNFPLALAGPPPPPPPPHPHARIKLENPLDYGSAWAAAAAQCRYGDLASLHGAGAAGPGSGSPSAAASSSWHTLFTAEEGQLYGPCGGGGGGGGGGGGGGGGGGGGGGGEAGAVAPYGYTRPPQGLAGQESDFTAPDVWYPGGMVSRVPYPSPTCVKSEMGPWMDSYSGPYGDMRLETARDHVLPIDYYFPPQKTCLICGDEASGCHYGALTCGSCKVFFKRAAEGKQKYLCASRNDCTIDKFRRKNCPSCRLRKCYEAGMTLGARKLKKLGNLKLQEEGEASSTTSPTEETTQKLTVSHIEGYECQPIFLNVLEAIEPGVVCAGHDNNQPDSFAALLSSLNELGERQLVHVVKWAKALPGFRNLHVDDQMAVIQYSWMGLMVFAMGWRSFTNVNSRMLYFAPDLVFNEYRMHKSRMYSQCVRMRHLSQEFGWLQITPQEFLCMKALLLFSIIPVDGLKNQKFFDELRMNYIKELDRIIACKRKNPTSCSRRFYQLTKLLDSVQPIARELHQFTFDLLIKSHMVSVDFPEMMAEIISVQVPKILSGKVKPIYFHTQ
Estrogen receptor (Homo sapiens), sequence (P03372 whole entry, looked up): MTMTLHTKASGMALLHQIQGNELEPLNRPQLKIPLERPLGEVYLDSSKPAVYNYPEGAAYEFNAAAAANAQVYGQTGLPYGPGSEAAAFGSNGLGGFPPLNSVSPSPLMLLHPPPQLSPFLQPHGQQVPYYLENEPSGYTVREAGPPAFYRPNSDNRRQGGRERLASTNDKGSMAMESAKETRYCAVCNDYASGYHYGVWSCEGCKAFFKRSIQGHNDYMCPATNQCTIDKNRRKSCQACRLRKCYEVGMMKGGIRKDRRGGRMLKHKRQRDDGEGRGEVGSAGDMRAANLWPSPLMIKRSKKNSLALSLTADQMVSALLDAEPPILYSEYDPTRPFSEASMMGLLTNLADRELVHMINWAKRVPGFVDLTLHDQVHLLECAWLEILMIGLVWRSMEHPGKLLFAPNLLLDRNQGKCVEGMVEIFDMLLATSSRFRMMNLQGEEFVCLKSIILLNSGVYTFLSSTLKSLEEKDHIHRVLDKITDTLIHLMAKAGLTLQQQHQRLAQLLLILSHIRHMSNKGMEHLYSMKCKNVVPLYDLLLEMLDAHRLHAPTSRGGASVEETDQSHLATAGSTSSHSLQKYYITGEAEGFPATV

Row | Structure (SMILES) | Potency [1] | Potency [2] | Potency [3] | Potency [4] | Potency [5] | Potency [6] | Potency [7] | Potency [8] | Potency [9] | Potency [10] | Potency [11] | Potency [12] | Potency [13] | Potency [14] | Potency [15] | Potency [16] | Potency [17] | Potency [18] | outcome [19]
1 | CCOC(=O)OC(=O)OCC | inactive | inactive | inactive | inactive | inactive | inactive | inactive | inactive | inactive | inactive | inactive | inactive | inactive | inactive | inactive | inactive | inactive |  | 
2 | CC1CCC(C(C)(C)O)CC1 (stereo not given) | inactive | inactive | inactive | inactive | inactive | inactive | inactive | inactive | inactive |  | inactive | inactive | inactive | inactive | inactive |  | inactive | inactive | 
3 | N#CCCOCCC#N | inactive | inactive | inactive | inactive | inactive | inactive | inactive | inactive | inactive |  | inactive | inactive | inactive | inactive |  | inactive |  | inactive | inactive
4 | CCCCCCCCCCCC(=O)Cl | inactive | inactive | inactive | inactive | inactive | inactive | inactive | inactive |  | inactive | inactive | inactive | inactive | inactive | inactive |  | inactive | inactive | 
5 | COC(=O)c1ccc([N+](=O)[O-])cc1 | inactive | inactive | inactive | inactive | inactive | inactive | inactive | inactive | inactive |  | inactive | inactive | inactive | inactive | inactive |  |  |  | 
6 | CCc1cccc(C)c1N(C(=O)C(=O)O)C(C)COC (stereo not given) | inactive | inactive | inactive | inactive | inactive | inactive | inactive | inactive | inactive | inactive | inactive | inactive | inactive | inactive | inactive |  | inactive | inactive | 
7 | Cc1ccc2nc(-c3ccc(N)cc3)sc2c1S(=O)(=O)O | inactive | inactive | inactive | inactive | inactive | inactive | inactive | inactive | inactive | inactive | inactive | inactive | inactive | 1.9 µM (active) | inactive |  |  | 3.8 µM (active) | 
8 | Cc1cccc2c1ccc1ccccc12 | inactive | inactive | inactive | inactive | inactive | inactive | inactive | inactive | 15.4 µM (active) | inactive | inactive | inactive | inactive | inactive | inactive | inactive | inactive | inactive | 

From PubChem BioAssay (Tox21)
